UGM FP inh: M. tuberculosis UGM enzyme inhibitors, primary screen, biochemical, fluorescence polarization, single point; UDP-galactopyranose mutase (Mycobacterium tuberculosis (strain ATCC 25618 / H37Rv)), …; purified UGM, fluorescence polarization probe displacement; inhibition, % at 10 µM; hit rate 0.06% among 320,000; AID 504406, 2011; in the data active = inhibition above about 10%, passing the limit was not always enough
Rv3671c protease: Rv3671c serine protease inhibitors, primary screen, biochemical, fluorescence polarization, M. tuberculosis H37Rv. P9WHR9. inhibition, % at 5.96 µM. hit rate 0.048% among 320,000; in the data active = inhibition above about 38%;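 note: extracellular domain of Rv3671c used as enzyme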
FadD28 binding: inhibitors of FadD28 bisubstrate probe binding, primary screen, biochemical, fluorescence polarization, single point. Mycobacterium tuberculosis FadD28 fatty-acid-AMP ligase. inhibition, % at 12.5 µM. hit rate 0.22% among 360,000. AID 588549, 2011; in the data active = inhibition above about 8.5%, passing the limit was not always enough
FBA Mtb inh: Mtb FBA enzyme inhibitors, primary screen, biochemical, fluorescence, strain H37Rv; Fructose-bisphosphate aldolase (Mycobacterium tuberculosis (strain ATCC 25618 / H37Rv)), …; purified M. tuberculosis FBA, fluorescence read-out; inhibition, % at 1 µM; hit rate 2.3% among 360,000
Target sequence (P9WQA3 whole entry, looked up): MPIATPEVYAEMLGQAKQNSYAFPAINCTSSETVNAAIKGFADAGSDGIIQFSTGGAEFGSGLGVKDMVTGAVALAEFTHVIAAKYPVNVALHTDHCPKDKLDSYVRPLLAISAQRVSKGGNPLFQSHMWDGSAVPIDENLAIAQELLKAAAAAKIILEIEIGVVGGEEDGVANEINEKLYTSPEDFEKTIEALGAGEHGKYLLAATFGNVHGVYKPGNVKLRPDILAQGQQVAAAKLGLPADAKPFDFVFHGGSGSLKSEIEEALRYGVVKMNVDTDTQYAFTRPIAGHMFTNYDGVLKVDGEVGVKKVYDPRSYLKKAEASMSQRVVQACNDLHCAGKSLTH
Mtb bLac sens: beta-lactam sensitization of Mtb H37Rv, H37Rv; M. tuberculosis H37Rv growth with meropenem, percent inhibition; inhibition, % at 25 µM; hit rate 0.27% among 330,000; AID 434955, 2010; call rule not given here;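 note: growth measured after seven days incubation then overnight dye step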
GDH-TPI counter-1: GDH-TPI coupling enzyme inhibitors, primary screen, artefact control for M. tuberculosis FBA inhibitor project, biochemical, absorbance, full deck; GDH-TPI coupled enzyme counterscreen, NADH absorbance; inhibition, % at 4.8 µM; hit rate 1.2% among 360,000; in the data active = inhibition above about 30%
Mtb FBA confirm: M. tuberculosis aldolase blockers, biochemical, fluorescence, strain H37Rv, confirmation | hit rate 78% among 5,600 | inhibition, % at 1 µM | purified M. tuberculosis FBA, fluorescence read-out | shares compounds with FBA Mtb inh
GDH-TPI counter-2: GDH-TPI coupling enzyme inhibitors, artefact control for M. tuberculosis FBA inhibitor project, biochemical, fluorescence, high throughput. shares compounds with FBA Mtb inh. GDH-TPI coupled enzyme counterscreen. inhibition, % at 1 µM. hit rate 81% among 5,600; in the data active = inhibition above about 10%
GDH-TPI DR: GDH-TPI coupling enzyme inhibitors, dose response, artefact control for M. tuberculosis FBA inhibitor project, biochemical, fluorescence, IC50; shares compounds with FBA Mtb inh; GDH-TPI coupled enzyme assay, artifact counterscreen; IC50, µM; hit rate 79% among 170; call rule not given here
Large screens that a line does not name were inactive (follow-up assays come after a bar, where shown). Sampled rows, rich in hits. Any-hit rate of the full collection: about 3.7%. Cut-off read from the data, not from the text of the source, unless noted: active = inhibition above about 27%; inactive = the rest.

COC(=O)c1ccc(COc2ccc3ccc(=O)oc3c2)o1	none (no result: Rv3671c protease)
Cc1cccc(/C=C/c2onc(C)c2S(=O)(=O)N2CCC(C(=O)NC(C)(C)C)CC2)c1	Mtb bLac sens inconclusive
O=C1C2C3C=CC(C3)C2S(=O)(=O)C2C3C=CC(C3)C12 (stereo not drawn)	none (no result: UGM FP inh, Rv3671c protease, Mtb bLac sens)
CCOC(=O)COc1ccccc1C1Nc2ccccc2C(=O)N1c1cccc(Cl)c1 (stereo not drawn)	FBA Mtb inh 36 | Mtb FBA confirm active | GDH-TPI counter-2 active
COc1ccc(CCNC(=O)COC(=O)c2ccco2)cc1OC	none
COc1ccc(N2CC(NS(=O)(=O)c3cccnc3)CC2=O)cc1OC (stereo not drawn)	FBA Mtb inh 30 | Mtb FBA confirm 106 | GDH-TPI counter-2 77
CCCc1cc(=O)oc2cc(C)cc(OCC(=O)NCCN3CCOCC3)c12	FBA Mtb inh 66.5 | Mtb FBA confirm inactive | GDH-TPI counter-2 inactive
COc1ccc(S(=O)(=O)N(CCCN2CCCC2=O)Cc2cc3c(C)cc(C)cc3[nH]c2=O)cc1	FBA Mtb inh 33 (no result: UGM FP inh, Rv3671c protease, Mtb bLac sens) | Mtb FBA confirm inactive | GDH-TPI counter-2 inactive | GDH-TPI DR inactive
Cc1nnc(NC(=O)CCN2C(=O)C3CC=CCC3C2=O)s1 (stereo not drawn)	none (no result: UGM FP inh, Rv3671c protease, Mtb bLac sens)
COc1ccc(C2CC(c3ccccc3)=NN2C(=O)COC(=O)c2cccc(O)c2)cc1 (stereo not drawn)	none
CCOC(=O)c1sc(NC(=O)Cn2nnc3sc4c(c3c2=O)CCCC4)nc1C	none
Cc1cccc(-c2cc3nc(-c4ccccc4)cc(N4CCC5(CC4)OCCO5)n3n2)c1	none
COc1ccc(C2OC34CCCCC3C(C#N)(C#N)C2(C#N)C(=N)O4)cc1 (stereo not drawn)	FBA Mtb inh 38.9 | Mtb FBA confirm 80.3 | GDH-TPI counter-2 66.6
Cc1cc(-c2ccc(Cl)cc2)n2nc(N)nc2n1	FBA Mtb inh 59.2 | Mtb FBA confirm inactive | GDH-TPI counter-2 inactive | GDH-TPI DR 2.56
COC(=O)C1CCN(Cc2cc(=O)oc3cc(OC)ccc23)CC1	none
COc1ccc(OC)c(NC(=O)CCNS(=O)(=O)c2ccc3c(c2)CC(C)N3C(C)=O)c1 (stereo not drawn)	none (no result: UGM FP inh, Rv3671c protease, Mtb bLac sens)
CC(=O)Nc1c(Cl)cc2c(c1Cl)C(=O)c1ccccc1-2	none (no result: UGM FP inh, Rv3671c protease, Mtb bLac sens)
FC(F)(F)c1ccccc1Cc1c(-c2ccccc2)nc2ccc(Br)cn12	none (no result: UGM FP inh, Rv3671c protease, Mtb bLac sens, GDH-TPI counter-1)
O=C(NNC(=O)C1C2C=CC(C2)C1C(=O)O)c1cc(Cl)ccc1O (stereo not drawn)	FBA Mtb inh 64.6 (no result: Rv3671c protease) | Mtb FBA confirm 58.5 | GDH-TPI counter-2 55.4
Cc1noc(C)c1S(=O)(=O)N1CCCC(C(=O)NC2CCCCC2)C1 (stereo not drawn)	none
CCOC(=O)c1cnn2c(N)c(C#N)cnc12	FBA Mtb inh 29 | Mtb FBA confirm 51 | GDH-TPI counter-2 37
C=CCn1c(SCC(=O)NC2CCCC2)nc2ccccc21	none (no result: UGM FP inh, Rv3671c protease, Mtb bLac sens)
Cc1cc(C)n(CC(=O)N2CCc3ccccc32)c(=O)c1C#N	none
CC1=CC=CC2=NC(=O)CC(C)(C(=O)O)N12 (stereo not drawn)	FBA Mtb inh 103 | Mtb FBA confirm inactive | GDH-TPI counter-2 14
CC1=CC=CN2CC(O)CN=C12 (stereo not drawn)	FBA Mtb inh 30 | Mtb FBA confirm active | GDH-TPI counter-2 active
COc1ccc(-c2ncccc2O)cc1	FBA Mtb inh 40 | Mtb FBA confirm 88 | GDH-TPI counter-2 91
Cc1ccc(S(=O)(=O)Nc2cccc(C(=O)NCc3ccc(S(N)(=O)=O)cc3)c2)cc1	FBA Mtb inh 27 | Mtb FBA confirm 156 | GDH-TPI counter-2 128
COc1ccc(C(C)(O)c2nc(-c3ccc4ccccc4c3)cs2)cc1 (stereo not drawn)	none (no result: UGM FP inh, Rv3671c protease, Mtb bLac sens)
CCOC(=O)COc1c(OC)cc(Cl)cc1C1Nc2ccccc2C(=O)N1c1ccccc1 (stereo not drawn)	FBA Mtb inh 39 | Mtb FBA confirm 144 | GDH-TPI counter-2 118
Cc1ccc(CNC(=O)c2ccccc2NS(C)(=O)=O)cc1	FBA Mtb inh 38 | Mtb FBA confirm active | GDH-TPI counter-2 active
CCOC(=O)COc1c(OC)cc(Cl)cc1C1Nc2ccccc2C(=O)N1c1cccc(C)c1 (stereo not drawn)	none
O=C1NC(Cc2ccc(O)cc2)c2nc3ccc(F)cc3c(=O)n2-c2cc3ccccc3cc21 (stereo not drawn)	none (no result: UGM FP inh, Rv3671c protease, Mtb bLac sens)
COc1cccc(C2NC(=S)NC3=C2CCc2ccccc23)c1 (stereo not drawn)	none
O=C(/C=C/c1ccc(OC(F)F)cc1)OCC(=O)N1CCC(c2ccccc2)=N1	none (no result: FadD28 binding)
CCCCNC(=O)c1cc2c(=O)n3cccc(C)c3nc2s1	FBA Mtb inh 73.6 | Mtb FBA confirm active | GDH-TPI counter-2 active
CN(Cc1ccccn1)C(=O)CC1C(=O)NCCN1Cc1cccc(Oc2ccccc2)c1 (stereo not drawn)	FBA Mtb inh 32 | Mtb FBA confirm 165 | GDH-TPI counter-2 122
CC(=O)N1CCC2(CC1)CC(=O)c1cc(OCC(=O)N3CCN(C)CC3)ccc1O2	FBA Mtb inh 59 | Mtb FBA confirm 56 | GDH-TPI counter-2 47
C[C@H](CO)N1C[C@H](C)[C@@H](CN(C)Cc2ccncc2)Oc2c(NS(=O)(=O)c3ccccc3)cccc2C1=O	none
CC1=C(C#N)C(/C=N/OCc2ccc(Cl)cc2)CC(=O)N1 (stereo not drawn)	FBA Mtb inh 35 | Mtb FBA confirm inactive | GDH-TPI counter-2 17
C=CCc1ccc(O)c(-c2cc(CC=C)ccc2O)c1	FBA Mtb inh 33.7 | Mtb FBA confirm 86.3 | GDH-TPI counter-2 63.1
CCc1c(C2(O)CCCCC2)[nH]c2cnccc12	FBA Mtb inh 78 | Mtb FBA confirm active | GDH-TPI counter-2 170
Cc1cc(-c2ccc(Cl)cc2)n2ncnc2n1	FBA Mtb inh 27.5 | Mtb FBA confirm 100.7 | GDH-TPI counter-2 91.0
CC(C)=CCC/C(C)=C/CC/C(C)=C/COc1ccc2ccc(=O)oc2c1	FBA Mtb inh 30 | Mtb FBA confirm inactive | GDH-TPI counter-2 inactive
COc1ccc(Cl)cc1C(=O)NNC(=O)CCNS(=O)(=O)c1ccccc1	none
Cc1c2c(nc3c(C(=O)NC4CCCC4)cnn13)CCCC2	none (no result: Mtb bLac sens)
O=C(N/N=C/c1c(O)n(CCc2ccc(F)cc2)c(=O)[nH]c1=O)c1ccccc1	none
Cn1c2ccccc2c(=O)c2cc(C#CC3(O)CCCCC3)ccc21	FBA Mtb inh 93 (no result: Mtb bLac sens) | Mtb FBA confirm inactive | GDH-TPI counter-2 inactive
CC(=O)OC[C@@H]1CN(Cc2ccccc2)C[C@H](n2cnc3c(NC4CCC4)ncnc32)O1	none (no result: UGM FP inh, Rv3671c protease, Mtb bLac sens)
Cc1cc(Nc2ccc(Cl)cc2)n2ncnc2n1	none (no result: Rv3671c protease)
COc1ccc(N=C(C)C2C(=O)c3ccccc3C2=O)cc1	none (no result: UGM FP inh, Rv3671c protease, Mtb bLac sens, GDH-TPI counter-1)

Compound activity deposited in PubChem BioAssay by several laboratories.
